This is a sample that favours compounds with a hit; in the whole collection about 10% have one here.
PNC assembly inh: perinucleolar compartment assembly inhibition. PC3M PTB-GFP, PNC prevalence imaging, 16 h; hits give low values. activity change (PNC), negative = inhibition, % at 10 µM. actives 3.1% (n = 140,000);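 active = readout at or below -70, meaning at least 70% loss of cells showing the perinucleolar compartment, a nuclear body marking cancer cells; inconclusive = readout between -30 and a set limit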
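Read-out is percentage of cells bearing a perinucleolar compartment, from automated 20x imaging of fixed, Hoechst-stained PC3M PTB-GFP cells. Cells were seeded 4 h, then exposed 16 h to compound (23 nl of library stock) in duplicate plates.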
HPGD block: inhibitors of human 15-hydroxyprostaglandin dehydrogenase (HPGD); P15428; purified HPGD, NADH fluorescence kinetic, PGE2 substrate; Potency, µM, hits mostly inhibitors; actives 4.3% (n = 150,000); AID 894
Target sequence (P15428 whole entry, looked up): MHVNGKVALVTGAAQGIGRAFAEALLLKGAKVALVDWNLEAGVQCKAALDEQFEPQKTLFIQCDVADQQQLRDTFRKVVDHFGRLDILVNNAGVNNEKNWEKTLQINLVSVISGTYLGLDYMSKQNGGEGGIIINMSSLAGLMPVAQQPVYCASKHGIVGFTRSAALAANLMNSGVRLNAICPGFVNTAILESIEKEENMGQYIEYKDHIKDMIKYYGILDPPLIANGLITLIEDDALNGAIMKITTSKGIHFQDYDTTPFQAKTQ
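NADH formation kinetics: reaction with 30 uM PGE2 and 1 mM NAD+ (final), 20 nM enzyme, Tris-HCl pH 8 with Tween 20, after 15 min compound preincubation at room temperature. Fluorescence change, last versus first of five reads.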
Luc counter: blocks Kinase-Glo luciferase, a counter-screen artifact | Q27757 | Kinase-Glo luciferase, ATP luminescence, 8 min | Potency, µM (series often up to 38.3 µM), hits mostly inhibitors | actives 0.28% (n = 200,000) | AID 1379; active = well fitted inhibition curve with a large enough effect; inconclusive = small, poorly fitted or top-dose-only effect; note: nearly all actives have a fitted effect of over 60% in size
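Luminescence was the read-out, taken after 8-minute incubation at ambient temperature. Luciferase turned over luciferin with 10 uM ATP in imidazole pH 7.2 buffer containing KCl, MgCl2, Tween 20 and BSA.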
Lamin A splicing: changes lamin A minigene splicing in HeLa cells; HeLa LMNA splicing GFP/RFP minigene ratio, 48 h; Potency, µM (doses to about 46.1 µM), actives largely listed as inhibitors; actives 0.01% (n = 200,000); AID 1487; active = well fitted inhibition curve with a large enough effect in the signal ratio, with a control signal flat, not every such curve was filed as active; inconclusive = small, poorly fitted or top-dose-only effect, or effect the other way, or a change in a side signal; the % refers to the signal ratio
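Read-out is the ratio of GFP to DsRed2 object intensity, acquired by 488 nm laser-scanning cytometry on HeLa lamin A-EGFP minigene reporter cells. Compound incubation 48 hrs at 37 °C in Opti-MEM with 2% FBS; DMSO 0.5% final.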
ALDH1A1 inh: blocks purified human ALDH1A1 activity. Purified ALDH1A1, NADH fluorescence, propionaldehyde substrate. Potency, µM (top dose mostly 75.3 µM), actives largely listed as inhibitors. actives 7.3% (n = 220,000)
Numbers stand for hits; n = inactive; u = inconclusive; x = no result shown; [ ] = another dose, or the depositor's remark. Unless noted, calls come from the whole dose curve; as a rule, active = well fitted inhibition curve with a large enough effect (not every such curve was filed as active); inconclusive = small, poorly fitted or top-dose-only effect, or another doubt; inactive = no such curve, though single readings can be large or run the other way.

SMILES | PNC assembly inh | HPGD block | Luc counter | Lamin A splicing | ALDH1A1 inh
CN(C)c1ccc(/C=N/NC(=O)c2ccnn2C)cc1 | x | x | 1.8µM | x | u
Cc1ccc(-n2nc(C)c3c2OC(N)=C(C#N)C3c2ccncc2)cc1 (centres undefined) | n | n | n | n | u
COc1cc2c3c(c1)C1(C(=O)N3C(C)(C)C=C2C)C(C#N)=C(N)Oc2cc(C)oc(=O)c21 (centres undefined) | n | n | n | u | 4µM
c1ccc2c(N3CCNCC3)nc(-c3ccoc3)nc2c1 | x | n | n | u | n
CCOc1nc(Nc2ccc(OC)cc2)nc(OCC)n1 | u | n | n | n | n
Cc1csc(NC(=O)CSc2ncn(-c3ccccc3)n2)n1 | n | n | n | n | n
Cc1cccc(NC(=O)CCNS(=O)(=O)c2ccc3c(c2)CCN3C(=O)C2CC2)c1 | x | x | x | n | x
O=C(COc1ccccc1[N+](=O)[O-])N(Cc1ccco1)c1ccccn1 | x | x | x | n | x
O=C(Cc1ccccc1)NNC(=S)Nc1ccccc1 | x | x | n | n | n
COC(=O)[C@@]1(Cc2ccccc2)[C@H]2c3cc(C(=O)N(C)C)n(CCF)c3C[C@H]2CN1C(=O)c1ccccc1 | x | n | n | x | n
Cc1cnc(C(=O)N2CCN(S(=O)(=O)c3ccc4ccccc4c3)CC2)cn1 | u | n | n | n | 13µM
COC(=O)CN1C(=O)C(O)(CC(=O)c2ccc(Cl)cc2)c2ccccc21 (centres undefined) | u | n | n | n | 0.22µM
COc1cccc(Nc2ncc3nc(C)c(=O)n(C4CC4)c3n2)c1 | x | x | x | n | n
CCc1cccc(CC)c1NC(=O)COC(=O)c1ccc2c(c1)S(=O)(=O)c1ccccc1C2=O | n | n | n | n | n
O=C(Nc1ccc(Cl)cc1)[C@@H]1[C@@H]2C(=O)N(c3ccc(Cl)cc3Cl)C(=O)[C@@H]2[C@H]2C=CC=NN21 | n | 28µM | n | n | 22µM
COc1ccccc1NC(=S)c1ccccc1 | n | 22.4µM | n | n | 28.2µM
CC1(C)CC(=O)C(Sc2ccccc2[N+](=O)[O-])=C(O)C1 | -83 | u | n | u | 7.1µM
COCCn1c(SCC(=O)c2ccc(F)cc2)nnc1C(C)C | u | n | n | n | 13µM
Cc1ccc(-n2nnnc2SCC(=O)c2ccc3c(c2)NC(=O)CO3)c(C)c1 | n | n | n | n | u
CS(=O)(=O)N1CCCC(C(=O)NCCc2ccc(Cl)cc2)C1 (centres undefined) | n | n | n | n | n
Cc1cc(NC(=O)c2ccccc2)sc1C | n | n | 11µM | n | n
COc1cccc(-n2ccnc2SCC(=O)Nc2cccc3ccccc23)c1 | x | x | x | n | x
COc1ccc(Nc2ccnc(Nc3ccc(OC)cc3)n2)cc1 | -93 | n | n | u | u
CCOC(=O)CCCCN(Cc1ccccc1F)S(=O)(=O)c1ccc(F)c(C(=O)Nc2cc(Cl)cc(Cl)c2)c1 | x | x | x | n | x
CCOC(=O)c1sc(NC(=O)c2ccc(Br)o2)cc1C | n | u | u | n | u
SMILES | PNC assembly inh | HPGD block | Luc counter | Lamin A splicing | ALDH1A1 inh
O=C(CSc1nccn1-c1ccccc1)c1ccc(Cl)cc1 | -100 | n | n | n | u
CCOc1ccc2nc(N(Cc3cccnc3)C(=O)c3ccc4c(c3)OCCO4)sc2c1 | x | x | x | n | x
CN(C)Cc1ccccc1-c1nc(NCc2cccs2)c2ccccc2n1 | x | x | x | u | n
CCOC(=O)c1ccc(NS(=O)(=O)c2ccc(Cl)nc2)cc1 | x | x | n | u | n
C[C@H](N=C(NC#N)Nc1ccncc1)C(C)(C)C | x | n | n | u | n
O=C(Nc1cccc(Cl)c1)C1CCCN(c2nn3cc(-c4ccc(F)cc4)nc3s2)C1 (centres undefined) | x | x | x | n | x
CS(=O)(=O)Nc1ccc(N2CCCCC2)c(Cl)c1 | n | 7.1µM | n | n | n
COc1c(C)cc(C(=O)C2CCCN(C(=O)/C=C/c3ccccn3)C2)cc1C (centres undefined) | x | x | n | x | 14.1µM
CN(C)C(=O)CN(c1ccc2c(c1)OCO2)S(C)(=O)=O | -106.5 | n | n | n | n
CC1=Nc2ccccc2N=C(NC(=O)CN2CCN(c3ccccc3)CC2)C1c1ccccc1 (centres undefined) | x | x | x | x | 0.89µM
CCOC(=O)c1ccc(NC(=O)C2C3C=CC(C3)C2C(=O)O)cc1 (centres undefined) | n | n | n | n | u

Bioassay records as filed in PubChem.
